Rows were chosen to be rich in hits. Some 18% of all compounds tested hit in one or more screens of this group.
DT40 TDP1 no CPT – qHTS for Inhibitors of human tyrosyl-DNA phosphodiesterase 1 (TDP1): qHTS in cells in absence of CPT | Potency, µM (top dose mostly 46.2 µM), actives largely listed as inhibitors | DT40 Tdp1-/- hTDP1 cells, no CPT, ATP luminescence, 48 h | 15% of 420,000 active | AID 686978, 2013; further: nearly all actives have a fitted effect of over 55% in size
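A cellular qHTS used chicken DT40 cells lacking endogenous Tdp1 but carrying stably transfected human TDP1. Compounds were applied without camptothecin, and cell growth kinetics were judged by ATP-dependent luminescence after ≥48 hr.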
TDP1 cell CPT – qHTS for Inhibitors of human tyrosyl-DNA phosphodiesterase 1 (TDP1): qHTS in cells in presence of CPT. chicken DT40 Tdp1-/-;hTDP1 cells + 20 nM CPT, ATP luminescence, 48 h. Potency, µM (titrated, usually from 46.2 µM), most hits filed as inhibitors. 12% of 420,000 active. AID 686979, 2013; further: nearly all actives have a fitted effect of over 55% in size
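Chicken DT40 Tdp1-/- cells complemented with human TDP1, 400 cells/well, exposed to compounds plus 20 nM camptothecin for at least 48 h at 37 C; viability read as ATP content by CellTiter-Glo luminescence.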
LDHA block – qHTS assay for inhibitors of human lactate dehydrogenase; L-lactate dehydrogenase A chain (Homo sapiens), P00338; purified LDHA, NADH/diaphorase-resazurin fluorescence; hits give low values; activity change, % (values are at about 110 or 230 µM); 0.15% of 480,000 active; AID 1347041, 2019; in the data active means activity change below about -30%; inconclusive means mostly about -25% to -30%
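Resorufin fluorescence (ex540/em590), read at 0 and 20 min after diaphorase/resazurin addition, reports the NADH left after a 5 min room-temperature reaction of 2 nM human LDH5 with 0.06 mM NADH and 0.2 mM pyruvate.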
IL1B secr inh – qHTS for Inhibitors of Inflammasome Signaling: IL-1-beta AlphaLISA Primary Screen; 4.7% of 360,000 active; THP-1 LPS/ATP IL-1B secretion, AlphaLISA, 16 h; hits give low values; activity change, % at 57.5 µM; in the data active means activity change below about -50%; inconclusive means mostly about -30% to -49%
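Secreted IL-1B measured by AlphaLISA bead assay after 16 h compound exposure of THP-1 cells; compounds (final up to 57.5 uM) added 1 h before LPS (250 ng/mL) and ATP (1.25 mM) stimulation; lower signal means less secretion.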
VP16 counter – VP16 counterscreen qHTS for inhibitors of ROR gamma transcriptional activity. Drosophila S2 Gal4-VP16 UAS-luciferase, luminescence, 20 h. 3.5% of 310,000 active. Potency, µM (titrated, usually from 53.6 µM), actives largely listed as inhibitors;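 further: Gal4-VP16 expression switched on by copper sulfate through the metallothionein promoter; nearly all actives have a fitted effect of over 50% in size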
RORg inh – qHTS for inhibitors of ROR gamma transcriptional activity; Nuclear receptor ROR-gamma (Mus musculus), P51450; Drosophila S2 Gal4-RORgamma UAS-luciferase reporter, 20 h; Potency, µM (top dose mostly 53.6 µM), actives largely listed as inhibitors; 5.4% of 310,000 active; AID 2551, 2010; further: nearly all actives have a fitted effect of over 60% in size
Target sequence (P51450 whole entry, looked up, the tested form may be a part): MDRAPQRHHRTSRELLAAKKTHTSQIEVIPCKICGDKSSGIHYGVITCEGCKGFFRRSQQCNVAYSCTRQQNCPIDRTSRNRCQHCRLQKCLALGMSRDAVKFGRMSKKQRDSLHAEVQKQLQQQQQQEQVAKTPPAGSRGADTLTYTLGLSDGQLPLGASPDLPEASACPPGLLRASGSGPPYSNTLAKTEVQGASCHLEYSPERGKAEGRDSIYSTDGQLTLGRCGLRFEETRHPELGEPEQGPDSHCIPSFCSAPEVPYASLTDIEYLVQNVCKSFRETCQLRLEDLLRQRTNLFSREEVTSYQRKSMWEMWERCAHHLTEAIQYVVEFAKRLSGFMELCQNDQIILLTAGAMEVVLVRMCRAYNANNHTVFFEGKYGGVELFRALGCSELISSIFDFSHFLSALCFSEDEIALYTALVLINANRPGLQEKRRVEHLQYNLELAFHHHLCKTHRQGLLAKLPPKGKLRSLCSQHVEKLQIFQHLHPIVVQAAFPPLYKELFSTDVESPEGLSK
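Using a luciferase readout, inhibitors were identified by reduced reporter activity in Drosophila cells coexpressing a copper-inducible Gal4–ROR gamma fusion and UAS-driven Photinus luciferase, incubated 20 hr after 700 uM copper sulfate.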
Of the large screens only hits and unclear results are named; the others gave an inactive call. Unless noted, the call rests on the fitted dose curve; in most records, active means well fitted curve in the direction sought with a large enough effect; inconclusive means small, poorly fitted or top-dose-only effect, or another doubt; inactive means no such curve, though single readings can be large; an effect the other way counts as inactive or inconclusive.

C#CCNC(=O)C1=C[C@@H](c2ccc(Br)cc2)[C@H](CCCO)[C@@H](OCC)O1	DT40 TDP1 no CPT 15µM, TDP1 cell CPT 15µM
O=C(OCc1nc2ccccc2o1)c1ccc(CO)cc1	none (no result: DT40 TDP1 no CPT, TDP1 cell CPT, IL1B secr inh, VP16 counter, RORg inh)
CCc1nc2ccc(C(=O)N(C)CCCN(C)C)cn2c1N(CC)CCOC	none (no result: VP16 counter, RORg inh)
COc1ccc2cc3cc(C(=O)NCCN4CCN(c5ccccc5F)CC4)oc3nc2c1	DT40 TDP1 no CPT 16µM, TDP1 cell CPT inconclusive, RORg inh inconclusive
Cn1cc(CNCc2ccc(-n3cccn3)cc2)c(-c2ccccc2F)n1	DT40 TDP1 no CPT 21µM, TDP1 cell CPT inconclusive, VP16 counter 11µM, RORg inh inconclusive
Cc1ccc(C)c(NC(=O)c2cc(-c3cccnc3)nc3ccccc23)c1	DT40 TDP1 no CPT inconclusive, TDP1 cell CPT inconclusive
Cc1ccc(-c2cc(-c3n[nH]c(=S)o3)c3ccccc3n2)cc1	DT40 TDP1 no CPT 21µM, TDP1 cell CPT 16µM, VP16 counter 4.5µM, RORg inh 7.1µM
Cc1cc(C(=O)N2CCCC(C)(C(=O)NS(=O)(=O)C3CC3)C2)n(C(C)(C)C)n1 (stereo not drawn)	DT40 TDP1 no CPT 5.2µM, TDP1 cell CPT 8.2µM (no result: VP16 counter, RORg inh)
CN1CCN(/N=C/c2ccc(-c3ccccc3)cc2)CC1	DT40 TDP1 no CPT inconclusive, TDP1 cell CPT inconclusive, IL1B secr inh -55
COc1ccc(C2C(C#N)=C(C)NC3=C2C(=O)c2ccccc23)cc1 (stereo not drawn)	DT40 TDP1 no CPT 26µM, TDP1 cell CPT inconclusive
CCCN(CC)c1ccc(/C=N/NC(=S)Nc2cccc(C)c2)cc1	none (no result: DT40 TDP1 no CPT, TDP1 cell CPT, IL1B secr inh, VP16 counter, RORg inh)
Cc1ccc(-n2ncc3c(N(CCO)Cc4ccccc4)ncnc32)cc1	DT40 TDP1 no CPT 8.2µM, TDP1 cell CPT 11.6µM (no result: IL1B secr inh, VP16 counter, RORg inh)
COc1cccc(NC(=S)N2CCC(c3ccc(C)cc3)C2)c1 (stereo not drawn)	DT40 TDP1 no CPT 7.3µM, TDP1 cell CPT 12µM, IL1B secr inh -78, VP16 counter inconclusive, RORg inh inconclusive
COC(=O)[C@@]1(Cc2ccc(OC)cc2)[C@@H]2C(=CC(=O)[C@H]2CC(=O)C(=O)N(C)C)CN1C(=O)c1ccccc1	DT40 TDP1 no CPT 16µM, IL1B secr inh -76, VP16 counter inconclusive, RORg inh inconclusive
CC1(C)CC(=O)C2=C(C1)Nc1nc(SCc3ccccc3)nn1C2c1cccs1 (stereo not drawn)	none (no result: DT40 TDP1 no CPT, TDP1 cell CPT, IL1B secr inh, VP16 counter, RORg inh)
COc1ccc(CCNC(=O)C(=O)NCC2OCCN2S(=O)(=O)c2ccc3c(c2)OCCO3)cc1 (stereo not drawn)	DT40 TDP1 no CPT 16.4µM, TDP1 cell CPT 20.6µM
Cn1c(COc2ccc(Cl)cc2)nnc1SCc1ncc(-c2ccccc2)o1	DT40 TDP1 no CPT 16.4µM, TDP1 cell CPT inconclusive
CCC(=O)Nc1nc2c(C)cc(NS(=O)(=O)c3cc(Cl)ccc3OC)cc2s1	none (no result: DT40 TDP1 no CPT, TDP1 cell CPT, IL1B secr inh, VP16 counter, RORg inh)
O=C(Nc1cccc(Cl)c1)c1csc([C@H]2C[C@H](O)[C@@H](CO)O2)n1	DT40 TDP1 no CPT inconclusive, TDP1 cell CPT 18µM (no result: VP16 counter, RORg inh)
COc1ccc(S(=O)(=O)c2c(O)c3ccc(C(=O)Nc4cccc(C)c4C)cc3[nH]c2=O)cc1	none (no result: DT40 TDP1 no CPT, TDP1 cell CPT, IL1B secr inh, VP16 counter, RORg inh)
COc1ccc(S(=O)(=O)Nc2ccc(F)cc2)cc1N(C)S(=O)(=O)c1ccc(Cl)cc1	DT40 TDP1 no CPT inconclusive, TDP1 cell CPT inconclusive, IL1B secr inh -94
Cn1c(=O)[nH]c(=O)c2c1nc(NCCCO)n2CC(O)COc1ccc(Cl)cc1 (stereo not drawn)	none (no result: DT40 TDP1 no CPT, TDP1 cell CPT, IL1B secr inh, VP16 counter, RORg inh)
Cc1cccc(C(=O)c2ccc(C(C)(C)C)cc2)c1	none (no result: DT40 TDP1 no CPT, TDP1 cell CPT, IL1B secr inh, VP16 counter, RORg inh)
CCOc1ccc(CCN2C(=S)N([C@@H](CC(C)C)CN3CCCC3CN3C(=S)NC[C@@H]3Cc3ccc(O)cc3)C[C@@H]2Cc2ccccc2)cc1 (stereo partly drawn)	DT40 TDP1 no CPT inconclusive, TDP1 cell CPT 16.4µM, IL1B secr inh inconclusive (no result: VP16 counter, RORg inh)
COC(=O)c1sccc1S(=O)(=O)Nc1ccccc1OC(F)F	none (no result: DT40 TDP1 no CPT, TDP1 cell CPT, IL1B secr inh, VP16 counter, RORg inh)
CC(C)c1ccc(/C=N/NC(=O)c2ccccc2)cc1	none (no result: DT40 TDP1 no CPT, TDP1 cell CPT, IL1B secr inh, VP16 counter, RORg inh)
O=C(O)c1cc(F)ccc1-c1ccccc1	none (no result: DT40 TDP1 no CPT, TDP1 cell CPT, IL1B secr inh, VP16 counter, RORg inh)
CN1C2=CC=CC=CC2=[N+](C)C12C=CC(=[N+]([O-])[O-])C=C2[N+](=O)[O-] (stereo not drawn)	DT40 TDP1 no CPT inconclusive, TDP1 cell CPT inconclusive, RORg inh inconclusive
COc1ccc(C2=NN(c3nc(-c4ccc(CNC(C)=O)cc4)cs3)C(c3ccco3)C2)cc1 (stereo not drawn)	DT40 TDP1 no CPT 18.4µM, TDP1 cell CPT 20.6µM
Cc1cc(C(=O)Cn2nnc3ccccc3c2=O)c(C)n1Cc1cccs1	DT40 TDP1 no CPT 18µM, TDP1 cell CPT 29µM, RORg inh inconclusive
CN1CCC(C(=O)c2ccccc2)C1=O (stereo not drawn)	none (no result: DT40 TDP1 no CPT, TDP1 cell CPT, IL1B secr inh, VP16 counter, RORg inh)
Cn1c(=O)oc2cc(S(=O)(=O)N3CCCC(C(=O)Nc4ccc(Br)cc4F)C3)ccc21 (stereo not drawn)	none (no result: IL1B secr inh, VP16 counter, RORg inh)
COc1ccc(OC)c(C2=CC(=O)C[C@H](c3ccc4c(c3)OCO4)C2)c1	DT40 TDP1 no CPT 10.3µM, TDP1 cell CPT 7.31µM (no result: VP16 counter, RORg inh)
Clc1nc(-c2cccnc2)nc2scc(-c3ccccc3)c12	DT40 TDP1 no CPT inconclusive, TDP1 cell CPT inconclusive, RORg inh inconclusive
N#Cc1nc(-c2ccc(S(=O)(=O)N3CCCC3)cc2)oc1NCCN1CCOCC1	none (no result: DT40 TDP1 no CPT, TDP1 cell CPT, IL1B secr inh, VP16 counter, RORg inh)

Screens from PubChem.
